Screening results: PubChem, NMMLSC
Only some compounds are listed: those with a hit (about 0.93% of all), similar ones and a draw of the others.
MEP2 TOR yeast: alters MEP2-GFP fluorescence in TOR pathway yeast screen; S. cerevisiae MEP2-GFP strain, flow cytometry GFP, 3 h; 100% = DMSO control level; AID 2016; GFP response vs DMSO, % at 10 µM; hit rate 0.51% among 330,000;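 active = GFP response versus DMSO above a set limit, roughly screen mean plus 3 SD, cut at about 180% in these data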;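 also: median GFP fluorescence of the barcode-gated MEP2-GFP cells per well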
AGP1 TOR yeast: alters AGP1-GFP fluorescence in TOR pathway yeast screen | S. cerevisiae AGP1-GFP multiplex flow cytometry, 3 h; GFP as percent of DMSO wells | GFP response vs DMSO, % at 10 µM | hit rate 0.02% among 320,000 | AID 2066;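 active = GFP response relative to DMSO above a set limit, near screen average plus 3 SD, cut at about 150% in these data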;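 also: median GFP channel fluorescence of the gated AGP1 strain per well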
CIT2-GFP yeast: modulators of TOR pathway CIT2-GFP in S. cerevisiae. S. cerevisiae CIT2-GFP strain, flow cytometry, 3 h; 100 means same as DMSO wells. GFP response vs DMSO, % at 10 µM. hit rate 0.065% among 320,000. AID 2029;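 active = GFP response relative to DMSO above a set limit, near the screen mean plus 3 SD, cut at about 150% in these data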;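 also: ratio of well median GFP fluorescence to mean of DMSO wells on the plate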
RPL19A-GFP yeast: alters RPL19A-GFP fluorescence in TOR pathway yeast screen; S. cerevisiae RPL19A-GFP strain, flow cytometry, 3 h; active compounds read low; hit rate 0.3% among 330,000; percent response vs DMSO, % at 10 µM;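 active = percent response vs DMSO below 50%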;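 also: median channel GFP fluorescence of the barcoded RPL19A-GFP strain; lower means less RPL19A-GFP as with rapamycin TOR inhibition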
LAP4-GFP MLPCN: alters LAP4-GFP fluorescence in TOR pathway yeast screen | S. cerevisiae LAP4-GFP multiplex, flow cytometry GFP, 3 h; median GFP as percent of DMSO wells | GFP response vs DMSO, % at 10 µM | hit rate 0.34% among 320,000 | AID 2023;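 active = GFP response vs DMSO above a set limit, about the screen mean plus 3 SD, cut at about 150% in these data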
LAP4-GFP pick2: yeast LAP4-GFP modulation, second cherry pick. shares compounds with LAP4-GFP MLPCN. S. cerevisiae LAP4-GFP strain, flow cytometry GFP, 3 h. GFP response vs DMSO, % at 10 µM. hit rate 20% among 590. AID 2621;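 active = GFP signal as percent of the solvent control above about 150%, meaning raised reporter expression, limit read from the data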
MEP2-GFP pick2: reconfirmed MEP2-GFP TOR pathway modulator in yeast; shares compounds with LAP4-GFP MLPCN; GFP response vs DMSO, % at 10 µM; S. cerevisiae MEP2-GFP strain, flow cytometry GFP, 3 h; hit rate 10% among 590;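 active = GFP signal above 150% of the solvent control wells, that is a rise of more than half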;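 also: median channel GFP fluorescence of all gated yeast cells per well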
RPL19A-GFP pick2: second confirmation of modulators of TOR reporter RPL19A-GFP in yeast. S. cerevisiae RPL19A-GFP strain, flow cytometry GFP, 3 h; active compounds read low; 100% means same as DMSO wells. GFP response vs DMSO, % at 10 µM. shares compounds with LAP4-GFP MLPCN. hit rate 3% among 590;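 active = under 65% GFP response relative to DMSO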;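 also: median GFP channel fluorescence per well over the all cells gate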
CIT2 GFP CP2: second confirmation of modulators of TOR reporter CIT2-GFP in yeast | shares compounds with LAP4-GFP MLPCN | S. cerevisiae CIT2-GFP strain, flow cytometry GFP, 3 h; DMSO control wells read 100% | GFP response vs DMSO, % at 10 µM | hit rate 8% among 590;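 active = GFP response vs DMSO above about 150%, limit read from the data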;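 also: median green fluorescence per well over all gated yeast cells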
AGP1 GFP CP2: second confirmation of modulators of TOR reporter AGP1-GFP in yeast. shares compounds with LAP4-GFP MLPCN. S. cerevisiae AGP1-GFP strain, flow cytometry GFP, 3 h. percent response vs DMSO, % at 10 µM. 590 tested, under 10 active;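 active = over 150 percent of DMSO response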;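 also: median GFP channel fluorescence over all cells without mother daughter split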
s288c autofluor: yeast s288c autofluorescence artifact, counter-screen; 610 tested, under 10 active; shares compounds with LAP4-GFP MLPCN; fluorescence change (kMESF span) at 33 µM; AID 2757; S. cerevisiae s288c, 520 nm autofluorescence, flow cytometry, 3 h; active compounds read high; zero means same as solvent-only cells;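 active = fluorescence span over the dose series, or activity score, above about 33, limit read from the data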
s288c autofl DR: TOR screen hit shows autofluorescence in yeast s288c; shares compounds with LAP4-GFP MLPCN; S. cerevisiae s288c parental, compound autofluorescence, flow cytometry, 3 h; fluorescence change (span) at 33 µM; 110 tested, under 10 active; AID 488829;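 active = fluorescence change span, or the activity score built from it, above 25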
TORC1 bypass: stops wildtype yeast growth while TORC1 bypass cells still grow; shares compounds with LAP4-GFP MLPCN; S. cerevisiae BY4741 spot growth rating, 48-72 h; active compounds read low; growth rating (0-3) at 30 µM; 120 tested, under 10 active;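 active = growth rating at most 1 for wild type yeast while the TORC1 bypass strain still grows fully, rated 3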
Large screens that a line does not name were inactive (follow-up assays come after a bar, where shown); [ ] = remark or other dose.

CCN(CC)c1ccc2cc(-c3nnc(-c4ccccc4)o3)c(=O)oc2c1	none
CCNc1nc(Cl)nc(N(NC(C)=O)C(C)C)n1	none
O=C(NC(=S)NNC(=O)c1cnccn1)c1ccc(F)cc1	LAP4-GFP MLPCN 232 | s288c autofluor inactive | s288c autofl DR inactive | TORC1 bypass inactive
CNc1nc(N)c([N+](=O)[O-])c(Nc2ccccc2OC)n1	none | s288c autofl DR inactive | TORC1 bypass inactive
CNc1nc(N)c([N+](=O)[O-])c(Nc2ccc(Cl)cc2)n1	none (no result: MEP2 TOR yeast, AGP1 TOR yeast, CIT2-GFP yeast, RPL19A-GFP yeast, LAP4-GFP MLPCN) | s288c autofl DR inactive | TORC1 bypass inactive
Cc1ccc(NC(=O)ON=C2CCCC2)cc1	CIT2-GFP yeast 219.0 | s288c autofluor inactive
CCOc1ccc(Nc2nc(NC)nc(N)c2[N+](=O)[O-])cc1	none (no result: MEP2 TOR yeast, AGP1 TOR yeast, CIT2-GFP yeast, RPL19A-GFP yeast, LAP4-GFP MLPCN) | s288c autofl DR inactive | TORC1 bypass inactive
COc1ccccc1NC1=C(Cl)C(=O)N(c2ccccc2)C1=O	none | s288c autofluor inactive
O=C(CSCc1ccccc1)N=Nc1c(O)[nH]c2ccccc12	none
Cc1ccc(N=Nc2ccc(O)c3ncccc23)cc1	LAP4-GFP MLPCN 157.1 | LAP4-GFP pick2 188.4 | MEP2-GFP pick2 inactive | RPL19A-GFP pick2 inactive | CIT2 GFP CP2 150.2 | AGP1 GFP CP2 inactive | s288c autofluor inactive
CN1C(N)=NC(=O)/C1=C/c1ccc(F)cc1	none
S=c1[nH]nc(-c2cc3c(s2)-c2ccccc2CC3)o1	none
COc1ccc(N2C(=O)C(Cl)=C(Nc3c(C)n(C)n(-c4ccccc4)c3=O)C2=O)cc1	none | s288c autofluor inactive
CC(=O)c1sc2nc(-c3cccs3)ccc2c1N	LAP4-GFP MLPCN 175 | LAP4-GFP pick2 inactive | MEP2-GFP pick2 inactive | RPL19A-GFP pick2 inactive | CIT2 GFP CP2 inactive | AGP1 GFP CP2 inactive
CC1=NNC(=O)/C1=C\c1cn(-c2ccccc2)nc1-c1ccccc1	LAP4-GFP MLPCN 197.6 (no result: CIT2-GFP yeast) | s288c autofluor inactive
O=C1OC(c2ccc(F)cc2)=C/C1=C\c1ccc([N+](=O)[O-])o1	MEP2 TOR yeast 647[may fluoresce green], CIT2-GFP yeast 217[may fluoresce green], LAP4-GFP MLPCN 291[may fluoresce green] | LAP4-GFP pick2 667 | MEP2-GFP pick2 active | RPL19A-GFP pick2 inactive | CIT2 GFP CP2 991 | AGP1 GFP CP2 174
COc1cccc(NC(=O)c2cccc(Cl)c2)c1	LAP4-GFP MLPCN 153.4 | LAP4-GFP pick2 inactive | MEP2-GFP pick2 inactive | RPL19A-GFP pick2 inactive | CIT2 GFP CP2 inactive | AGP1 GFP CP2 inactive
O=C(Nc1ccccc1Br)c1cc[n+]([O-])cc1	none
Cc1ccccc1C(C)NC(=O)COC(=O)Cn1cc(C(F)(F)F)ccc1=O (configuration not stated)	none
Cc1ccc(C(=O)OCC(=O)NC2CC2)cc1S(=O)(=O)N1CCOCC1	none
CC(C)OC(=O)CSc1nc2ncccc2[nH]1	LAP4-GFP MLPCN 171 | LAP4-GFP pick2 inactive | MEP2-GFP pick2 inactive | RPL19A-GFP pick2 inactive | CIT2 GFP CP2 inactive | AGP1 GFP CP2 inactive
CCN1CCN(CC(=O)Nc2ccc(Cl)c(S(=O)(=O)N(C)C)c2)CC1	none
Cc1ccccc1[C@]1(C)ON(c2ccccc2C(F)(F)F)C1=O	none | LAP4-GFP pick2 inactive | MEP2-GFP pick2 inactive | RPL19A-GFP pick2 inactive | CIT2 GFP CP2 inactive | AGP1 GFP CP2 inactive | s288c autofluor inactive
Cc1cc(Nc2cccc(Cl)c2)nc(NCc2ccccc2)n1	none
Nc1cc(Oc2cccc(Cl)c2)nc(NCc2ccccc2)n1	none (no result: MEP2 TOR yeast, AGP1 TOR yeast, CIT2-GFP yeast, RPL19A-GFP yeast, LAP4-GFP MLPCN) | s288c autofl DR inactive | TORC1 bypass inactive
CN(Cc1ccccc1)C(=O)CCC1CCN(C(=O)c2ccccc2C(F)(F)F)CC1	CIT2-GFP yeast 157 | LAP4-GFP pick2 inactive | MEP2-GFP pick2 inactive | RPL19A-GFP pick2 inactive | CIT2 GFP CP2 inactive | AGP1 GFP CP2 inactive
Cc1ccc(NC(=O)CCCCCN2C(=O)[C@@H]3Cc4ccccc4CN3C2=O)c(C)c1	none
COc1ccc(-c2cc(C)no2)cc1S(=O)(=O)N1CCCN(Cc2ccccc2Cl)C1	none
Nc1nc(NCc2ccco2)nc(Nc2ccccc2)c1[N+](=O)[O-]	none
O=C(c1ccco1)N1CCN(Cc2cc(=O)c(OCc3c(F)cccc3Cl)co2)CC1	none
COC(=O)N/N=C/c1cc(Cl)cc(Cl)c1OCc1ccc(F)cc1	none
CNc1nc(N)c([N+](=O)[O-])c(Nc2ccccc2)n1	none (no result: MEP2 TOR yeast, AGP1 TOR yeast, CIT2-GFP yeast, RPL19A-GFP yeast, LAP4-GFP MLPCN) | s288c autofl DR inactive | TORC1 bypass inactive
CN1/C(=C\C(=O)c2ccco2)C(C)(C)c2ccccc21	LAP4-GFP MLPCN 180.4 | LAP4-GFP pick2 inactive | MEP2-GFP pick2 inactive | RPL19A-GFP pick2 inactive | CIT2 GFP CP2 inactive | AGP1 GFP CP2 inactive
CC(=O)c1ccc(-c2ccccc2OC(F)(F)F)o1	none
Cc1ccc(S(=O)(=O)N/N=C\c2ccc3c(c2)OCO3)c(C)c1	none
COc1ccc(-c2c(C(C)=O)c(C)nc3sc4c(=N)n(N)cnc4c23)cc1	none
CNc1nc(N)c([N+](=O)[O-])c(Nc2cc(OC)ccc2OC)n1	none (no result: MEP2 TOR yeast, AGP1 TOR yeast, CIT2-GFP yeast, RPL19A-GFP yeast, LAP4-GFP MLPCN) | s288c autofl DR inactive | TORC1 bypass inactive
O=C(Nc1ccccc1)ON=C1CCCC1	none | LAP4-GFP pick2 inactive | MEP2-GFP pick2 inactive | RPL19A-GFP pick2 inactive | CIT2 GFP CP2 inactive | AGP1 GFP CP2 inactive | s288c autofluor inactive
O=C(CNC(=S)N(Cc1ccccc1)Cc1ccccc1F)NCCc1ccc(Cl)cc1	none | LAP4-GFP pick2 inactive | MEP2-GFP pick2 inactive | RPL19A-GFP pick2 inactive | CIT2 GFP CP2 inactive | AGP1 GFP CP2 inactive
CCCNc1nc(C)cc(-c2cc(C(=O)NC3CCCC3)on2)n1	LAP4-GFP MLPCN 156 | LAP4-GFP pick2 inactive | MEP2-GFP pick2 inactive | RPL19A-GFP pick2 inactive | CIT2 GFP CP2 inactive | AGP1 GFP CP2 inactive
